105 compounds from ChEMBL document CHEMBL4513216, “Probing the Open Global Health Chemical Diversity Library for Multistage-Active Starting Points for Next-Generation Antimalarials” (ACS Infect Dis, 2020) can be followed below.

The whole screen tested about 69,000 compounds, of which about 8,600 (12%) showed an effect of 50% or more. The sample as a whole holds a higher share of strong results than the screen did.

The assay has as its system Plasmodium berghei. Kind of assay: Screen against P. berghei liver stage (PbLuc), transformed with Luciferase, at 10uM. Type of assay: functional, HepG2. Conditions: tested at 10 uM.
In the case of `Cn1cc(-c2cnc(N3CCOCC3)nc2)cc1C(=O)NC1CC1`, the INHIBITION is -1.55%. Consider `CCOc1ccc(C#N)cc1NCC(=O)NC1(C#N)CCCC1`, for which the INHIBITION is -2.53%. On to `CNC(=O)c1nc(COc2c(C)occc2=O)no1`, for which the INHIBITION is given as -11.9%.

Regarding `Cc1ccc(NC(=O)N2C[C@@H]3CC[C@H]2CN(Cc2cscn2)C3)cc1`, the INHIBITION turned out to be -28.6%. `COCCN1CCOCC12CCN(c1nccs1)CC2`: the INHIBITION was determined as 53.9%. The result for `CC1(C(=O)N2CCOCC2)CN(C2CCCCC2)CCO1` (stereo not given) reads 56.8%; that for `Cc1cccc(NC2CCN(C(=O)Nc3ccc(F)c(F)c3)CC2)n1`, 67.4%; that for `O=c1cc(CN2C[C@@H]3CC[C@H]2CN(Cc2ccccc2)C3)[nH]c(=O)[nH]1`, 34%. Regarding `c1cnc(N2CCO[C@H]3CN(Cc4c[nH]cn4)C[C@H]32)cn1`, the INHIBITION is on record as 37.8%.

For the compound `CC1CCCCN1C(=O)c1nc2c(n1C(C)C)CCN(C(=O)C1CC1)C2` (stereo not given), the INHIBITION is on record as -0.554%. As for `CC(C)c1cc(C(=O)NCCc2nc(-c3cccnc3)n[nH]2)[nH]n1`, the INHIBITION is 12.365%. The result for `O=C(C1CC1)N1C[C@H]2CCCN(S(=O)(=O)c3ccc4c(c3)CCC4)[C@H]2C1` reads 58.8%; that for `CCN1CCN(c2ccc(CNC(=O)c3ccc(Cl)o3)cn2)CC1`, 57.2%; that for `Cc1cccc(CO[C@@H]2CO[C@@]3(CCN(S(=O)(=O)N(C)C)C3)C2)n1`, 63.5%. On to `COc1ccc(C(=O)N2CCCC(n3cc(C)cn3)C2)c(F)c1` (stereo not given), for which the INHIBITION is 2.97%. Take `Cc1ccc(CN2Cc3c(cnn3C)C(COCC3CC3)C2)s1` (stereo not given): the INHIBITION came to 65.6%. The result for `O=C(c1ccc2c(c1)CCCC2)N1CCCC(n2cncn2)C1` (stereo not given) reads 19.6%.

Turning to `COc1ccc2c(c1)nc1n2[C@@H](CNCc2nccs2)COC1`, the INHIBITION is 8.52%.

Take `Cc1noc(C)c1C(=O)N1CCC(n2cccn2)CC1`: the INHIBITION is listed as 19.4%. The result for `COc1ccc(C2=CCN(C(=O)CN(C)Cc3ccco3)CC2)cc1` reads 46.2%; that for `CN(CCC(=O)N1CCc2sccc2C1)Cc1ccc2c(c1)OCCO2`, -7.35%. In the case of `CCc1nc(C2CCCN(C(=O)C3=NN(C(C)C)C(=O)CC3)C2)no1` (stereo not given), the INHIBITION is given as 28.7%. The result for `CN(C)Cc1csc(-c2nccn2Cc2ccsc2)c1` reads 66.1%. Then `CC(C)(O)CN1CCN(C(=O)COCC2CC2)CC1`, with -38.8%; and `CC(C)c1n[nH]c(C(=O)NC(C)c2ccncc2)c1Br` (stereo not given), with -9.76%; and `O=C(c1ncccn1)N1C[C@@H]2COC[C@]2(COc2cccnc2)C1`, with 46.6%. Then `CS(=O)(=O)N1CCC(Oc2ccc(C(=O)N3CCSCC3)cc2Cl)CC1`, with 63.3%; and `Cc1ccc(C(=O)N2CCN(CCc3ccccc3)CC2)c(=O)[nH]1`, with -6.45%; and `Cc1ccc(NC2CCN(C(=O)COc3ccccc3)CC2)nn1`, with -29.7%. As for `COCC1CN(Cc2cccc(C#N)c2)Cc2nccn2C1` (stereo not given), the INHIBITION is recorded as 25.1%. The result for `CN(C)C(=O)c1n[nH]c2c1CN(CC1CCCCC1)C2` reads 25.6%. `CCCNc1ccc(C(=O)NCCc2cccc(Cl)c2)cn1`: the INHIBITION is given as 68.8%.

As for `CCOc1ccc(CN(CCOC)c2nc(C)nc3oc(C)nc23)cc1`, the INHIBITION was 83.2%. On to `CC(=O)NC[C@]1(O)CCN(C(=O)c2ccc(C)c(F)c2)C[C@H]1O`, for which the INHIBITION was -7.79%.

Consider `COCCN1CCC2(CC1)CC(NC(=O)CC1CC1)c1ccccc1O2` (stereo not given), for which the INHIBITION is 56.8%.

Take `CCN1C[C@@H]2[C@@H](OC)CCN(S(=O)(=O)c3cccnc3)[C@@H]2C1`: the INHIBITION stood at 26.4%. Then `CC(CNC(=O)c1cc(Cl)ccc1F)N1CCCC1` (stereo not given), with 33.8%.

Consider `CS(=O)(=O)c1cccc(C(N)c2ccccc2)c1` (stereo not given), for which the INHIBITION was -19.4%.

As for `Cn1ccnc1-c1ccc(NC[C@H]2CCc3ccccc3O2)nn1`, the INHIBITION is listed as 60%. Then `O=C(Cn1cnc2cc3c(cc21)OCCCO3)NC1CCCCC1`, with 13.7%; and `Cc1occc1C(=O)N1Cc2nccn2CC(CN2CCCC2)C1` (stereo not given), with 31.2%; and `COc1ccc(CNCc2ccnc(N3CCOCC3)c2)cc1OC`, with 27.1%. Then `O=C1Nc2ccccc2CC12CCCN2Cc1ccccn1` (stereo not given), with 27.5%. The result for `CCS(=O)(=O)NCc1nc(C)cc(N2CCOCC2)n1` reads 65.2%; that for `COCCCn1ccc(NS(=O)(=O)c2cc(C)c(F)cc2F)n1`, -15.3%; that for `CN1C(Cn2cccn2)C[C@@H]2CN(Cc3nccs3)CC[C@@H]21` (stereo not given in full), 20.4%.

Regarding `O=c1[nH]nc(CCCN2CCOCC2)n1Cc1cccc(F)c1`, the INHIBITION is recorded as 10.3%.

For `c1cnc(N2CCO[C@H]3CN(CC4CCOC4)C[C@H]32)cn1` (stereo not given in full), the INHIBITION turned out to be 44.8%. The result for `CN(C)C(=O)N1C[C@@H]2CCCO[C@@H]2[C@H](N(C)Cc2ccco2)C1` reads 41.8%; that for `NC(=O)c1cnc(NC2CC2)nc1CCNC(=O)Cc1ccccc1`, -50.3%. Turning to `COc1ncccc1CNC(=O)c1cc(C)on1`, the INHIBITION was found to be -41.1%.

With `O=C(NC1CCCC1)[C@@H]1CN(Cc2nccs2)C[C@H]2OCC[C@H]21`, the INHIBITION stood at 32.4%. Then `O=C(C(c1ccccc1)S(=O)(=O)c1ccccn1)N1CCCC1` (stereo not given), with 14.2%. Take `CC(C)c1ccc(CN2CCC3(CCCN(c4nncs4)C3)C2)cc1` (stereo not given): the INHIBITION amounted to 60.4%. The result for `COCCC(=O)N1CCC(c2nnc(-c3ccsc3)o2)CC1` reads 0.75%; that for `Cc1nc(C)c(CCNc2ccc(S(N)(=O)=O)cc2C#N)s1`, 49.9%; that for `Cc1cnn(CC2CN(Cc3ccc(-n4cccn4)cc3)CCO2)c1` (stereo not given), 40%. Then `CC(=O)Nc1nc(-c2ccccc2)c[nH]1`, with 58.1%. For the compound `COC[C@H]1CCC[C@H]1Nc1ncnc2c1CCNCC2`, the INHIBITION was found to be -6.94%. The result for `Cc1ccc(CN2Cc3c(C(=O)N4CCCC4)nn(C)c3C2)s1` reads -30.6%; that for `CCc1c(C)nc(C)nc1N1CCC(NCCSc2nnnn2C)CC1`, 36.2%. Then `CCC(=O)N1CC[C@@H]2[C@H](CC1)N(Cc1cccc(C)n1)CCS2(=O)=O`, with 2.4%. For the compound `CC(C)(O)CN1CCN(C(=O)c2sccc2C#N)CC1`, the INHIBITION was 54.4%. Then `C[C@@H]1C(=O)NC[C@H]2CN(Cc3ccsc3)C[C@H]21`, with 27.4%; and `Cn1cc(CN2CCC3(CCCN3Cc3cccnc3)CC2)cn1`, with 29%.

Take `COc1cc(C(=O)N(CCC#N)Cc2ccccn2)ccc1C`: the INHIBITION came out at 29.4%.

In the case of `CCCc1cc(N2CCCC2Cn2nc(C)cc2C)n2ncnc2n1` (stereo not given), the INHIBITION was determined as -48.1%. Turning to `CC(Cc1ccc(C(F)(F)F)cc1)C(=O)N1CCCS1(=O)=O` (stereo not given), the INHIBITION turned out to be -33.4%. In the case of `CCc1cc(NCCCc2nc(C)no2)nc(-c2ccncc2)n1`, the INHIBITION is on record as 17.6%. The result for `COCCC(=O)N1CCCC2(CCN(c3ccccc3)C2=O)C1` (stereo not given) reads -3.58%. As to `O=C(N1CCCC1)N1CCC2(CC1)C(=O)N(CC1CC1)c1ccccc12`, the INHIBITION turned out to be 23.5%. The result for `CCN(Cc1ccccc1)C(=O)CCN1C[C@@H](C(=O)O)[C@H](C2CC2)C1` reads 5.78%; that for `CN(C)S(=O)(=O)N1CC[C@]2(C[C@H](OCc3ccncc3)CO2)C1`, 57.1%; that for `Cc1nc(C)n(CC2CCCN2CC(=O)Nc2cccnc2)n1` (stereo not given), -6.39%.

As for `CC(NC(=O)NCCCN(C)S(C)(=O)=O)c1ccncc1` (stereo not given), the INHIBITION is recorded as 1.77%.

Consider `CCC(c1ccccc1)c1nn2c(CN(CC)CC)nnc2s1` (stereo not given), for which the INHIBITION is 23.1%. The result for `CCC(=O)Nc1cccc(C(=O)NCCC2=CSC3=NCCCN23)c1` reads 50.3%; that for `CN(C)C1CCCN(C(=O)c2cccc(-c3ncc[nH]3)c2)CC1` (stereo not given), 12.8%; that for `Cc1cnc(NCCCN2CCCCC2CO)nc1` (stereo not given), 20.8%. The result for `Cc1n[nH]c(C)c1-c1cc(-c2ccc[nH]2)nc(N)c1C#N` reads 7.22%; that for `CN(CC1(C)COC1)C(=O)c1cc(-c2ccn(C)n2)nc2ccccc12`, 18.2545%; that for `CCn1cc(-c2n[nH]c(=O)n2-c2ccc(OC)c(OC)c2)c(C)n1`, 41.4%.

For `COCC(C)N(C)C(=O)CCc1c(C)nc2c(C#N)cnn2c1C` (stereo not given), the INHIBITION is reported as 63.8%. Then `O=c1cc(Cn2ccnc2)nc2n1CCCN(Cc1ccco1)C2`, with 8.85%. Consider `CN1CCN(C(=O)CCn2c(C(F)(F)F)cc3cccnc32)CC1`, for which the INHIBITION is -15.3%.

On to `Cc1nc(S(=O)(=O)N2CCSC3(CCCCC3)C2)cn1C`, for which the INHIBITION worked out at -12.1%.

`Cc1cn[nH]c1C1CCCN1Cc1ccc(F)c(F)c1` (stereo not given): the INHIBITION stood at 15.5%. The result for `NC(=O)c1csc(N2C[C@@H](CN3CCOCC3)[C@@H](CO)C2)n1` reads 20.645%; that for `CSCc1noc(CNC(=O)C2CCN(C(=O)C3CCCC3)CC2)n1`, -26%.

Take `CCc1n[nH]c(C(=O)N2CCCC3(CN(C)C(=O)O3)C2)c1C` (stereo not given): the INHIBITION is reported as 45.2%. Then `CN1CCC(Cc2cccc(-c3cc(F)ccc3C(=O)O)n2)CC1`, with 23.4%; and `c1ncn(CC2CCCN(Cc3csc(-c4ccsc4)n3)C2)n1` (stereo not given), with -12.2%. Turning to `CCCOc1cccc(C(=O)Oc2cc(=O)n3cccc(C)c3n2)c1`, the INHIBITION is listed as 22.6%. Consider `CCOCc1ccc(CNC(=O)N2CCC(C(N)=O)C2)cc1` (stereo not given), for which the INHIBITION turned out to be 25.6%. Then `CCc1nc(CNCCn2cc(C)cn2)no1`, with 0.914%; and `COc1ccc(-c2c[nH]c(C3CC(=O)N(CC(C)C)C3)n2)cc1` (stereo not given), with -15%; and `NC(=O)[C@@H]1Cc2ccccc2CN1S(=O)(=O)N1CCCCCC1`, with 32%. As for `Cc1oc(-c2ccco2)nc1CN1CCCC(Cn2cncn2)C1` (stereo not given), the INHIBITION is -97.8%. Then `CC(C)COC(C)C(=O)NCc1ccc(F)cc1` (stereo not given), with -27.8%.

For `N#CC1(C(=O)N2CCOC(c3ccc(F)cc3)C2)CCCCC1` (stereo not given), the INHIBITION came out at -14.2%.

Consider `Clc1ccccc1-c1cc(CNc2ncnc3c2CCNCC3)no1`, for which the INHIBITION amounted to 88.2%.

For `Cc1[nH]c(=O)[nH]c(=O)c1CN1CCCC(CCc2ccccc2)C1` (stereo not given), the INHIBITION was -38.2%. Then `Cc1nc(CN2CCC(c3ccnn3CCO)CC2)oc1C`, with -12.2%; and `CCCC(=O)NC(C(=O)OC)c1cc(F)ccc1F` (stereo not given), with -14%; and `Cc1cc(CN2CC[C@H]3C[C@@H](C)O[C@@H]3C2)no1`, with 50.9%.
